Pf Dd2 inh = inhibitors of Plasmodium falciparum Dd2 growth; activity change, % at 10 µM; P. falciparum Dd2 growth, SYBR Green, 72 h; active compounds read low; 94,000 compounds, 2.3% hits; in the data active = activity change below about -80%; inconclusive = no clear call, values can overlap the other calls
T cruzi growth-1 = T. cruzi proliferation inhibition; 77,000 compounds, 5.9% hits; inhibition, % at 8.34 µM; T. cruzi beta-gal in NIH3T3, GalScreen luminescence, 90 h;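 active = mean inhibition above about 93%, with at least 55% of replicates each passing it, limit read from the data, passing the limit was not always enough; inconclusive = only one of those two conditions holds; inactive = neither condition holds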
C diff HTS = blocks growth of Clostridium difficile | Clostridium difficile clinical isolate growth, OD600, 24 h; active compounds read low | growth activity, negative = inhibition, % at 16 µg/mL (by protocol) | 86,000 compounds, 0.25% hits;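 active = mean growth activity at or below -80% and every replicate also at or below -80%; inconclusive = mean at or below -80% but some replicate above -80%; inactive = mean growth activity above -80%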
T cruzi growth-2 = Trypanosoma cruzi proliferation inhibition; shares compounds with T cruzi growth-1; inhibition, % at 8.35 µM; AID 651739; T. cruzi beta-gal in NIH3T3, GalScreen luminescence, 90 h; 5,600 compounds, 72% hits;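 active = mean replicate inhibition above about 95% and at least 55% of replicates individually reaching it, limit read from the data; inconclusive = only one of the two criteria is met; inactive = neither criterion is met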
T cruzi growth-3 = blocks T. cruzi growth in NIH3T3 host cells; shares compounds with T cruzi growth-1; T. cruzi beta-gal in NIH3T3, GalScreen luminescence, 90 h; inhibition, % at 2.09 µM; 5,600 compounds, 21% hits; AID 651740;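 active = mean inhibition above about 95%, with at least 55% of replicates also reaching it, limit read from the data; inconclusive = meets just one of the two conditions; inactive = meets neither condition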
NIH3T3 tox = cytotoxicity in mouse NIH/3T3 fibroblasts | cytotoxicity (signal decrease), % at 8.35 µM | NIH/3T3 viability, CellTiter-Glo ATP luminescence, 90 h | shares compounds with T cruzi growth-1 | AID 651742 | 5,600 compounds, 14% hits;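 active = mean signal decrease across replicates above about 35% based on untreated-well scatter, with enough replicates individually passing, limit read from the data; inconclusive = no rule stated though some were filed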
NIH3T3 tox 2 = cytotoxicity in mouse NIH/3T3 fibroblasts | shares compounds with T cruzi growth-1 | 5,600 compounds, 56% hits | NIH/3T3 viability, CellTiter-Glo ATP luminescence, 90 h | inhibition, % at 24.9 µM;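 active = mean loss of cell viability signal at or above a set limit, and enough replicates individually reaching it; inconclusive = meets only the mean limit or only the replicate share; inactive = meets neither condition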
Of the large screens only hits and unclear results are named; the others gave an inactive call (follow-up assays come after a bar, where shown). Shown are actives, neighbours in structure and some others; about 6.8% of the full set was active somewhere.

Cn1cnc(S(=O)(=O)N2CCCCN3[C@H](CO)[C@H](c4ccc(-c5ccccc5)cc4)[C@H]3C2)c1	T cruzi growth-1 inconclusive | T cruzi growth-2 inactive | T cruzi growth-3 inactive | NIH3T3 tox inactive | NIH3T3 tox 2 30
C[C@@H]1CN([C@@H](C)CO)C(=O)c2cc(NC(=O)Cc3ccccc3)ccc2O[C@@H](C)CCCCO[C@H]1CN(C)C(=O)C1CCCCC1	none
C[C@H]1CN([C@@H](C)CO)C(=O)Cc2cc(NC(=O)Nc3cccc4ccccc34)ccc2O[C@@H]1CN(C)Cc1ccc(-c2ccccc2)cc1	T cruzi growth-1 101.9 | T cruzi growth-2 109.4 | T cruzi growth-3 107.4 | NIH3T3 tox inactive | NIH3T3 tox 2 inactive
COCC#Cc1ccc2c(c1)O[C@H](CN(C)C(=O)c1ccccc1)[C@@H](C)CN([C@H](C)CO)S2(=O)=O	none
O=C(C[C@H]1C[C@@H]2c3cc(NC(=O)CC4CC4)ccc3O[C@@H]2[C@H](CO)O1)NCc1ccccc1	none (no result: C diff HTS)
Cc1ccc(S(=O)(=O)N(C)C[C@@H]2OCCCC[C@H](C)Oc3ccc(NC(=O)Nc4ccc(F)cc4)cc3C(=O)N([C@@H](C)CO)C[C@H]2C)cc1	Pf Dd2 inh inconclusive, T cruzi growth-1 106.4 (no result: C diff HTS) | T cruzi growth-2 102.0 | T cruzi growth-3 inactive | NIH3T3 tox inactive | NIH3T3 tox 2 inactive
C[C@H](CO)N1C[C@H](C)[C@H](CN(C)C(=O)Nc2ccc(F)cc2)OCc2ccccc2-c2c(n(C)c3ccccc23)C1=O	none (no result: T cruzi growth-1)
Cc1noc(C)c1S(=O)(=O)N(C)C[C@@H]1OCCCC[C@H](C)Oc2ccc(NS(=O)(=O)c3ccc(Cl)cc3)cc2C(=O)N([C@H](C)CO)C[C@@H]1C	T cruzi growth-1 98.2 | T cruzi growth-2 106.3 | T cruzi growth-3 inactive | NIH3T3 tox inactive | NIH3T3 tox 2 inactive
C[C@@H]1CN([C@H](C)CO)C(=O)c2cc(/C=C/c3ccccc3)cnc2O[C@H]1CN(C)S(=O)(=O)c1ccccc1F	T cruzi growth-1 109 | T cruzi growth-2 113 | T cruzi growth-3 inactive | NIH3T3 tox inactive | NIH3T3 tox 2 24
COC(=O)C[C@H]1CC[C@@H]2[C@H](COc3ccc(NC(=O)c4ccc(F)cc4)cc3C(=O)N2C)O1	none
C[C@H]1CN([C@@H](C)CO)C(=O)c2cc(C#Cc3ccncc3)cnc2O[C@@H]1CN(C)C(=O)CN(C)C	none
O=C([C@@H]1[C@@H](CO)[C@@H]2Cn3c(cccc3=O)[C@H]1N2CC1CC1)N1CCc2ccccc2C1	T cruzi growth-1 121 (no result: Pf Dd2 inh) | T cruzi growth-2 inactive | T cruzi growth-3 inactive | NIH3T3 tox inactive | NIH3T3 tox 2 inactive
C[C@H]1CN([C@@H](C)CO)C(=O)Cc2cc(N(C)C)ccc2O[C@H]1CN(C)C(=O)Nc1ccccc1	none
CN(C)C(=O)c1cccc(-c2ccc([C@@H]3[C@@H](CO)N4C(=O)CN(C(=O)C5CCCC5)C[C@H]34)cc2)c1	none (no result: T cruzi growth-1)
CO[C@@H](CN(C)C(=O)c1ccccc1F)[C@H](C)CN([C@H](C)CO)S(=O)(=O)c1ccccc1	none (no result: C diff HTS)
C[C@H]1CN([C@@H](C)CO)C(=O)Cc2cc(NC(=O)NC3CCCCC3)ccc2O[C@@H]1CN(C)Cc1ccc(C(=O)O)cc1	none
C[C@H]1CN([C@@H](C)CO)C(=O)Cc2cc(NC(=O)Nc3ccccc3)ccc2O[C@H]1CN(C)CC1CC1	none
C[C@@H]1CN([C@@H](C)CO)C(=O)Cc2cc(NC(=O)Nc3cccc4ccccc34)ccc2O[C@@H]1CN(C)Cc1ccc2c(c1)OCO2	T cruzi growth-1 102.8 | T cruzi growth-2 109.1 | T cruzi growth-3 inactive | NIH3T3 tox inactive | NIH3T3 tox 2 52.1
O=C(Nc1ccccc1F)N1CCCCN2[C@H](CO)[C@H](c3ccc(/C=C/c4ccccc4)cc3)[C@@H]2C1	T cruzi growth-1 116.0 | T cruzi growth-2 96.3 | T cruzi growth-3 113.1 | NIH3T3 tox 44.5 | NIH3T3 tox 2 57.5
C[C@H]1CN([C@@H](C)CO)C(=O)c2cc(C#CC3CCCCC3)cnc2O[C@H]1CN(C)S(C)(=O)=O	none
C[C@@H]1CN([C@H](C)CO)C(=O)Cc2cc(NC(=O)Nc3cccc4ccccc34)ccc2O[C@@H]1CN(C)Cc1ccc2c(c1)OCO2	T cruzi growth-1 102.6 | T cruzi growth-2 107.4 | T cruzi growth-3 inactive | NIH3T3 tox inconclusive | NIH3T3 tox 2 72.1
CN1c2ccc(-c3ccccc3)cc2[C@@H]2[C@@H](CCN2C(=O)c2ccc3c(c2)OCO3)[C@H]1CO	T cruzi growth-1 105.9 | T cruzi growth-2 104.6 | T cruzi growth-3 108.4 | NIH3T3 tox inactive | NIH3T3 tox 2 30.3
COc1cccc(C#Cc2ccc3c(c2)O[C@@H](CN(C)S(=O)(=O)c2ccccc2F)[C@H](C)CN([C@H](C)CO)S3(=O)=O)c1	T cruzi growth-1 121 | T cruzi growth-2 107 | T cruzi growth-3 inactive | NIH3T3 tox inactive | NIH3T3 tox 2 45
CCCC#Cc1cnc2c(c1)C(=O)N([C@@H](C)CO)C[C@@H](C)[C@H](CN(C)C(=O)C1CCC1)O2	none
C[C@@H]1CN([C@@H](C)CO)C(=O)c2cc(NC(=O)Nc3ccc(C(F)(F)F)cc3)ccc2O[C@@H]1CN(C)Cc1ccc(-c2ccccc2)cc1	T cruzi growth-1 120 | T cruzi growth-2 102 | T cruzi growth-3 98 | NIH3T3 tox 56 | NIH3T3 tox 2 103
CO[C@H]1CN(C)C(=O)c2cc(NC(=O)C3CCCC3)ccc2OC[C@H](C)N(C(=O)CC2CC2)C[C@H]1C	none (no result: C diff HTS)
O=C(C[C@@H]1CC[C@@H]2[C@H](COC[C@H](O)CN2Cc2ccccc2)O1)N[C@H]1CCN(Cc2ccccc2)C1	none
C[C@@H]1CN([C@H](C)CO)C(=O)Cc2cc(NS(C)(=O)=O)ccc2O[C@H]1CN(C)S(=O)(=O)c1ccc(Cl)cc1	none
Cc1ccc(S(=O)(=O)Nc2ccc3c(c2)C(=O)N([C@@H](C)CO)C[C@H](C)[C@@H](CN(C)Cc2ccncc2)O3)cc1	none
C[C@@H]1CN([C@H](C)CO)C(=O)c2cc(NC(=O)Nc3ccccc3)ccc2O[C@@H](C)CCCCO[C@H]1CN(C)C(=O)C1CCCCC1	none
Cc1ccc(S(=O)(=O)N(C)C[C@H]2Oc3c(NC(=O)c4nc5ccccc5s4)cccc3C(=O)N([C@H](C)CO)C[C@@H]2C)cc1	none
C[C@H](NC(=O)C[C@@H]1CC[C@H](NC(=O)C2CC2)[C@H](CO)O1)c1ccccc1	none (no result: T cruzi growth-1)
O=C(c1ccccc1)N1CC[C@@H]2[C@H](CO)Nc3ccc(C#Cc4ccccc4F)cc3[C@@H]21	T cruzi growth-1 105 | T cruzi growth-2 104 | T cruzi growth-3 inactive | NIH3T3 tox 45 | NIH3T3 tox 2 106
Cc1ccc(S(=O)(=O)Nc2cccc3c2O[C@@H](CN(C)S(=O)(=O)c2ccccc2)[C@@H](C)CN([C@H](C)CO)C3=O)cc1	none (no result: C diff HTS)
